These results are taken from PubChem BioAssay.

Calls of active or inactive are those of the source.

Test [1] concerns Plasmodium falciparum Sir2 (PF13_0152, Sir2A). In words: Plasmodium falciparum Sir2A binding compounds – biochemical, small-molecule microarray, 635 nm fluorescence, primary screen (AID 1098).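 Further: score merges spot fluorescence intensity with its signal-to-noise ratio.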 As to conditions: fluorescence 635 nm, higher = more signal.
Test [2] is described as follows: probe aDKK1 binding to arrayed compounds – biochemical, biotinylated probe, 635/667 nm fluorescence, primary screen (AID 1099).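 Further: score merges 667nm spot fluorescence with signal to noise across triplicate slides; reference of the scale not given here.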 As to conditions: small-molecule microarray, higher = more signal.
The nature of test [3]: probe aCHRDL2 binding to arrayed compounds – biochemical, biotinylated probe, 635/667 nm fluorescence, primary screen (AID 1100). As to conditions: small-molecule microarray, higher = more signal.
A short description of test [4]: change in splice reporter luminescence, either direction, cell-based, HEK293, spliceosome inhibition project, primary screen (AID 1101).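 Further: HEK293 cells carrying a splicing-competent luciferase reporter gene; test concentration not given here.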 Particulars: HEK293 splicing luciferase reporter, 24 h, higher = more signal, called active from +8 up or from −8 down.
The target in test [5] is Fibroblast growth factor 10 (Homo sapiens) (UniProt O15520). Description: compounds binding fibroblast growth factor 10 – biochemical, small-molecule microarray, 635 nm fluorescence, primary screen (AID 1102). Particulars: FGF10 binding, fluorescence 635 nm, higher = more signal.
Sequence of Fibroblast growth factor 10 (Homo sapiens) (O15520 whole entry, looked up): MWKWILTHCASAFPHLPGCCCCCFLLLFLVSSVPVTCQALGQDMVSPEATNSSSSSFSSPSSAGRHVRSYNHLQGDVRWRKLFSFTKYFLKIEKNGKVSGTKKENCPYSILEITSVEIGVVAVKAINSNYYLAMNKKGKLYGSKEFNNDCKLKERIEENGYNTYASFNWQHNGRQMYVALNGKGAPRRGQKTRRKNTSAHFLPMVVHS
The test system of test [6] is glycogen synthase kinase-3 (GSK3A per assay name; protocol says GSK3B). In words: compounds binding glycogen synthase kinase-3 – biochemical, small-molecule microarray, 635 nm fluorescence, GSK3A, primary screen (AID 1103). Further: the record names both GSK3A and GSK3B. As to conditions: fluorescence 635 nm, higher = more signal.
Test [7] concerns the target Epidermal growth factor receptor (Homo sapiens) (UniProt P00533). Description: compounds binding epidermal growth factor receptor – biochemical, small-molecule microarray, 635 nm fluorescence, primary screen (AID 1104).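 Further: score merges 667 nm emission intensity with spot signal to noise over triplicate slides.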 As to conditions: EGFR binding, higher = more signal.
Test [8] addresses Follistatin-related protein 3 (Homo sapiens) (UniProt O95633). In words: compounds binding follistatin-related protein 3 – biochemical, small-molecule microarray, 635 nm fluorescence, primary screen (AID 1105).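 Further: score merges emission near 667 nm and signal to noise per printed spot across three slides.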 Particulars: FSTL3 binding, higher = more signal.
The target in test [9] is Dickkopf-related protein 1 (Homo sapiens) (UniProt O94907). Description: small molecules binding DKK1 protein – biochemical, small-molecule microarray, 635 nm fluorescence scan, primary screen (AID 1106).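 Further: score merges emission near 667 nm with signal to noise over three replicate slides.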 Particulars: higher = more signal.
Sequence of Dickkopf-related protein 1 (Homo sapiens) (O94907 whole entry, looked up): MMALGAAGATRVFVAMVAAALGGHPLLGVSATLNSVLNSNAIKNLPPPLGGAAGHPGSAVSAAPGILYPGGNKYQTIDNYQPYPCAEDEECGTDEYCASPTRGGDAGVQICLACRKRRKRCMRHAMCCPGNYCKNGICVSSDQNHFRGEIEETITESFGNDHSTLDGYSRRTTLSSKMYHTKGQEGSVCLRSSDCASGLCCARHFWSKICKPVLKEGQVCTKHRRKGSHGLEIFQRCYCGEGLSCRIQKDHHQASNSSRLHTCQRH
The subject of test [10] is Inhibin beta A chain (activin A). In words: small molecules binding activin A – biochemical, small-molecule microarray, 635 nm fluorescence scan, primary screen (AID 1107).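 Further: mouse activin A protein probed at 4.33 µg/mL on printed slides; score merges bound-protein fluorescence near 667 nm with spot signal-to-noise.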 Particulars: INHBA, higher = more signal.

Sequence of Epidermal growth factor receptor (Homo sapiens) (P00533 whole entry, looked up): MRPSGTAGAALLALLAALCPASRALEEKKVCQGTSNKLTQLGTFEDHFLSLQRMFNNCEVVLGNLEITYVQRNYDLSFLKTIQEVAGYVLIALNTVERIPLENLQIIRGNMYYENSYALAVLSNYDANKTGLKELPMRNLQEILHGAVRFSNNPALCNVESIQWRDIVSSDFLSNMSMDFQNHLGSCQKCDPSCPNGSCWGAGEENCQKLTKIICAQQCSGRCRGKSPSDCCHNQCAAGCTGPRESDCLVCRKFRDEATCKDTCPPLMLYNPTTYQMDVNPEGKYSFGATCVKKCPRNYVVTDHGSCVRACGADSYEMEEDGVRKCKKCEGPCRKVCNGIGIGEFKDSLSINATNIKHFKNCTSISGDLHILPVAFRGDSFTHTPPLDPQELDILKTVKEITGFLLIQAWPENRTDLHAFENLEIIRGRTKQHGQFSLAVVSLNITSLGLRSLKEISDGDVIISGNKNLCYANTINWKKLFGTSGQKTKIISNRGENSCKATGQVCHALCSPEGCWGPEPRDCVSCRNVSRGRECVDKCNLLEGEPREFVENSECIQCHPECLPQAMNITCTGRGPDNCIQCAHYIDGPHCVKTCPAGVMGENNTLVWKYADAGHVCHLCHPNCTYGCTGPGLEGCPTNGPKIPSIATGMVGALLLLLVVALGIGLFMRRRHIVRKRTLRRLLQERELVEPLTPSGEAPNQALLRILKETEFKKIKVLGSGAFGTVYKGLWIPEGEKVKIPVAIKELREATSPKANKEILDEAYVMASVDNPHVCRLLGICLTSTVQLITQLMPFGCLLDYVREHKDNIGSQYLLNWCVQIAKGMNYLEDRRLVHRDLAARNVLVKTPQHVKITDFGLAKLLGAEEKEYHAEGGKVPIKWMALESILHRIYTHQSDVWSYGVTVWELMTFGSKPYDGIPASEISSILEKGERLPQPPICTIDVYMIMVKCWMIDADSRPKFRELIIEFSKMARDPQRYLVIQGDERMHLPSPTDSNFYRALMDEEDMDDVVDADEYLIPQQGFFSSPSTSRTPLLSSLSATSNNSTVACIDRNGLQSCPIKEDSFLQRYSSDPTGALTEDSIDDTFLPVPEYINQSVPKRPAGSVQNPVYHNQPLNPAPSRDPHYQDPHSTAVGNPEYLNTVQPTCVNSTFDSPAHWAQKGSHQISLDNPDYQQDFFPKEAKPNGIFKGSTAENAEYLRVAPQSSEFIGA
Sequence of Follistatin-related protein 3 (Homo sapiens) (O95633 whole entry, looked up): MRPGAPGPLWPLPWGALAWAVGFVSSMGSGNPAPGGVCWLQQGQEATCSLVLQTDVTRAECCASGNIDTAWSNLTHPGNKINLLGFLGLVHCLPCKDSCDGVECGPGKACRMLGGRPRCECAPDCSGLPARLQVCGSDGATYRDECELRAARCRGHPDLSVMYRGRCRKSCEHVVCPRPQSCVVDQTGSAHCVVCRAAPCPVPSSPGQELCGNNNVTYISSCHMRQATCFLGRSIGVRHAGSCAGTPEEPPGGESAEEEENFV

Regarding `O=C(O)[C@@]1(CCS(=O)(=O)c2ccccc2)COC(c2ccc(OCCCO)cc2)=N1`, the composite z-score in test [1] is 0.6; in test [2], 0.458; in test [3], 1.05; in test [5] it was 0.0185; in test [6], -0.62; in test [7] it was -0.939. Also, the composite z-score in [8] was -0.928; in [9], -1.17; in [10], 1.19. For the same compound, the z-score in test [4] is 0.733 (inactive).
For `COc1ccc(COC2OC[C@]3(C)[C@H]4C5=C(CN3C(=O)OC(C)(C)C)[C@H](C)C(CO)C(CO)C5CC[C@@H]24)cc1` (stereo not given in full), the composite z-score in [1] was 1; in [2], 1.06; in [3], 0.983; in test [5], 0.755; in test [6], 1.3; in test [7], -0.452. The composite z-score is 1.07 in test [8], -0.432 in test [9] and 0.797 in [10]. The z-score in test [4] was -0.807 (inactive).
For the compound `CN1C(=O)C2C=CC(C(O)c3ccc(-c4ccccc4)s3)N(N(c3ccccc3)c3ccccc3)C2C1=O` (stereo not given), the composite z-score in test [1] was 0.61; in test [2], 0.818; in [3] it was 0.798; in test [5] it was 0.186; in [6], 0.724; in [7], -0.0198. For the same compound, the figures for the composite z-score in test [8], in [9] and in test [10] were 0.338, 0.0129 and 1.18, respectively. Besides, the z-score in test [4] was 0.214 (inactive).
As for `CCCCC(=C=CC[C@@H](O)c1ccccc1OCCO)CCO`, the composite z-score in test [1] was -0.189; in [2], 0.0035; in test [3], 0.001; in test [5], 0.209; in test [6] it was -1.3; in [7], -0.903. The composite z-score in [8] was -0.375; in test [9], -0.382; in [10], 0.857. In test [4], the z-score was 0.579 (inactive).
As for `CC(C)c1ccc(NN2C(C(O)c3cc(C(F)(F)F)cc(C(F)(F)F)c3)C=CC3C(=O)N(c4ccccc4)C(=O)C32)cc1` (stereo not given), the composite z-score is 0.91 in [1]; 0.74 in [2]; 0.8 in [3]; -0.329 in test [5]; 0.543 in test [6]; -0.911 in test [7]. The composite z-score is -0.486 in test [8], -0.551 in [9] and 0.655 in test [10]. The z-score in test [4] is -0.753 (inactive).
As for `COCCOC(=O)N1C(=O)[C@@]2(c3cc(C#CC4=CCCCC4)ccc31)[C@H](c1ccc(O)cc1)N1[C@H](c3ccccc3)[C@H](c3ccccc3)OC(=O)[C@H]1[C@@H]2C(N)=O`, the composite z-score in test [1] is 1.03; in test [2], -0.327; in [3], -0.624; in test [5] it was 1.17; in test [6] it was 1.12; in [7], 0.584. Also, the composite z-score worked out at 1.16 in test [8], 0.639 in test [9] and 0.155 in test [10]. In [4], the z-score was -1.03 (inactive).
For `C#CCNC(=O)[C@H](Cc1ccccc1)NC(=O)CCC(=O)O`, the composite z-score in test [1] was -0.759; in test [2] it was -0.397; in [3], -0.205; in test [5], -0.688; in test [6], -1.14; in test [7], -0.659. The composite z-score in test [8] is -1.22; in test [9], -0.447; in [10], 0.735. Also, the z-score in test [4] is -0.222 (inactive).
For the compound `C=CCOC(=O)[C@@H]1[C@H]2C(=O)O[C@H](c3ccccc3)[C@H](c3ccccc3)N2[C@H](c2ccc(OCCOC(=O)[C@@H]3C[C@@H]4C(=O)N[C@@H](Cc5ccccc5)C(=O)N4[C@@H]3c3ccc(O)cc3)cc2)[C@@]12C(=O)Nc1ccc(I)cc12`, the composite z-score is 1.46 in [1]; -0.191 in test [2]; -0.35 in test [3]; 1.16 in test [5]; 1.19 in [6]; 0.711 in [7]. Besides, the composite z-score in test [8] was 1.38; in test [9], 1.03; in test [10], 0.518. In addition, the z-score in test [4] was -1.17 (inactive).
With `C=CCOC(=O)[C@@H]1[C@H]2C(=O)O[C@H](c3ccccc3)[C@H](c3ccccc3)N2[C@H](c2ccc(OCCOC(=O)[C@@H]3C[C@@H]4C(=O)N5CCC[C@H]5C(=O)N4[C@@H]3c3ccc(O)cc3)cc2)[C@@]12C(=O)Nc1ccc(I)cc12`, the composite z-score in test [1] is 0.544; in test [2] it was -0.627; in test [3], -0.257; in test [5], 0.624; in [6], 1.3; in [7] it was 0.555. The figures for the composite z-score in test [8], in test [9] and in test [10] were 0.913, 0.794 and -0.495, respectively. Further, in test [4], the z-score is -1.98 (inactive).
As for `COc1cc2c(cc1O)C(C1CC1)N(Cc1cc3c(cc1Br)OCO3)CC2` (stereo not given), the composite z-score in [1] was 0.802; in test [2], -0.197; in [3], 0.655; in [5], -1.02; in [6] it was -1.26; in [7], -1.12. Further, the values for the composite z-score in test [8], in [9] and in [10] were -1.35, -0.948 and -0.13, respectively. Besides, in [4], the z-score is -0.39 (inactive).
For `C=CCOC(=O)[C@H]1[C@@H]2C(=O)O[C@@H](c3ccccc3)[C@@H](c3ccccc3)N2[C@@H](c2ccc(OCCOC(=O)[C@H]3C[C@H]4C(=O)N5CCC[C@H]5C(=O)N4[C@H]3c3ccc(O)cc3)cc2)[C@]12C(=O)Nc1ccc(I)cc12`, the composite z-score in test [1] came to 2.09; in [2], 1.76; in [3], 1.42; in test [5], 1.47; in [6], 1.37; in [7], 0.429. Moreover, the composite z-score was 1.42 in test [8], 1.97 in test [9] and 1.41 in [10]. Moreover, in test [4], the z-score is -1.93 (inactive).
For the compound `CCOC(=O)C=Cc1cc([N+](=O)[O-])ccc1O`, the composite z-score in [1] is -0.551; in test [2], -0.14; in test [3], -0.134; in test [5] it was -0.395; in [6], -0.398; in test [7], -0.899. The figures for the composite z-score in test [8], in test [9] and in test [10] were -0.971, -0.693 and -0.855, respectively. In test [4], the z-score was -1.72 (inactive).
For `[N-]=[N+]=NCc1ccccc1C[C@]1(C(=O)NCC(O)CO)N=C(c2ccc(OCCCO)cc2)O[C@H]1c1ccccc1` (stereo not given in full), the composite z-score in test [1] is -0.338; in test [2], 1.04; in test [3] it was 0.889; in test [5], -0.337; in [6], -0.836; in test [7], -0.886. The composite z-score in test [8] was -0.689; in [9] it was -1.37; in test [10], 0.51. Moreover, the z-score in [4] was 0.321 (inactive).
Turning to `O=C1c2ccccc2[C@](Cc2ccccc2I)(C(=O)NC2CC2)[C@H](c2ccc(CO)cc2)N1Cc1ccccc1`, the composite z-score in [1] is 0.701; in test [2], -0.145; in [3], 0.693; in [5], 0.409; in test [6] it was -0.0685; in test [7], -0.375. The composite z-score in [8] is -0.117; in test [9] it was -0.112; in test [10] it was 0.0183. Besides, in test [4], the z-score was -0.0921 (inactive).
